Laboratory results taken from the supplement of paper PMC10849652.
About 7,900 targets were measured; listed, in parts, are those with a hit and a random draw of the rest. About 0.6% of all pairs of compound and target were hits.

Experiments:
Test in all cases: log2 fold change, soluble protein after heating vs DMSO (PISA); higher = thermal stabilisation; K562 cells, 10 uM, 30 min; active = over 0.2 and 3.5 SD of the protein, either way, in both replicates (recomputed)
[1] = compound: CC[C@@H]1C(=O)N(C)c2cnc(Nc3ccc(C(=O)NC4CCN(C)CC4)cc3OC)nc2N1C1CCCC1
How it was run: (§1)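 K562 cells at 2×10^6 cells/mL were exposed to 10 μM compound for 30 min, then aliquots were heated for 3 min across 48°C-58°C, pooled, and extracted in PBS containing 0.5% NP-40 at 4°C. The supernatant after 21,000xg for 90 min was taken as soluble protein and measured by TMTpro 16plex LC-MS/MS with channel sums equalised. Thermal stability is reported relative to control samples, with values from duplicates. Fold changes are given on a log2 scale.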

volasertib = compound: CC[C@@H]1C(=O)N(C)c2cnc(Nc3ccc(C(=O)N[C@H]4CC[C@H](N5CCN(CC6CC6)CC5)CC4)cc3OC)nc2N1C(C)C [volasertib]
How it was run: as §1

[2] = compound: CC[C@H](C)N1C=C(C2=C(C=C(C=C21)C3=CN=C(C=C3)N4CCNCC4)C(=O)NCC5=C(C=C(NC5=O)C)C)C
How it was run: as §1

epoxomicin = compound: CC[C@H](C)[C@@H](C(=O)N[C@@H]([C@@H](C)O)C(=O)N[C@@H](CC(C)C)C(=O)[C@]1(CO1)C)NC(=O)[C@H]([C@@H](C)CC)N(C)C(=O)C [epoxomicin]
How it was run: as §1

[3] = compound: CCn1c(C(=O)N(C2CC2)C2CC2)cc2c3c(ncn3C)c(Nc3cc(C)n(C)n3)nc21
How it was run: as §1

[4] = compound: CCn1cc(-c2ccnc3[nH]c(-c4cccc(CN(C)C)c4)cc23)c(-c2ccc(NC(=O)N(C)C)cc2)n1
How it was run: as §1

[5] = compound: CN(C)CC(=O)Nc1ccc2[nH]c(=O)c3ccccc3c2c1
How it was run: as §1

rosiglitazone = compound: CN(CCOC1=CC=C(C=C1)C[C@H]2C(=O)NC(=O)S2)C3=CC=CC=N3 (racemic) [rosiglitazone]
How it was run: as §1

[6] = compound: CN1C2=C(C3=C1C(=O)N(N=C3)CC4=CC(=CC=C4)N)SC(=C2)S(=O)C
How it was run: as §1

[7] = compound: CN1CCC(CNc2ccc3ncc(-c4cccc(OC(F)(F)F)c4)n3n2)CC1
How it was run: as §1

Measured: log2 fold change

PCYT1B (UniProt Q9Y5K3)
UniProt Q9Y5K3, sequence (Q9Y5K3 whole entry, looked up): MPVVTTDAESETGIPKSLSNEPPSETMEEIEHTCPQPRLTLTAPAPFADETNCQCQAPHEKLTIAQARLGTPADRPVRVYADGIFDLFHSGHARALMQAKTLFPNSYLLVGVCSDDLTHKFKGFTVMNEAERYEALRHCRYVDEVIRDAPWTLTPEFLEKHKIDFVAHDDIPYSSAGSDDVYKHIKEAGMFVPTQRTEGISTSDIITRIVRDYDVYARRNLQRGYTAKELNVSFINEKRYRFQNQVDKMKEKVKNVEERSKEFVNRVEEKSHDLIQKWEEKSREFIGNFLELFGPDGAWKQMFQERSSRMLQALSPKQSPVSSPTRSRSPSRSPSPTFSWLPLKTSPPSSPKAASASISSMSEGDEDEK
inactive: [1] -0.105 | [2] 0.08 | epoxomicin 0.001 | [3] -0.033 | [4] 0 | [5] 0.012 | rosiglitazone 0.041 | [6] -0.007 | [7] 0.035
active: volasertib -0.315

PRKAG1 isoform 3 (UniProt P54619)
inactive: [1] -0.018 | volasertib -0.207 | [2] 0.048 | epoxomicin -0.024 | [3] 0.002 | [4] -0.033 | [5] -0.015 | rosiglitazone 0.033 | [6] -0.009
active: [7] -0.299

PTPA (UniProt A6PVN8)
inactive: [1] 0.051 | volasertib -0.041 | [2] -0.03 | epoxomicin 0.053 | [3] 0.099 | [4] 0.047 | [5] 0.016 | rosiglitazone -0.105 | [6] 0.069 | [7] 0.011

PPIL2 (UniProt Q13356)
UniProt Q13356, sequence (Q13356 whole entry, looked up): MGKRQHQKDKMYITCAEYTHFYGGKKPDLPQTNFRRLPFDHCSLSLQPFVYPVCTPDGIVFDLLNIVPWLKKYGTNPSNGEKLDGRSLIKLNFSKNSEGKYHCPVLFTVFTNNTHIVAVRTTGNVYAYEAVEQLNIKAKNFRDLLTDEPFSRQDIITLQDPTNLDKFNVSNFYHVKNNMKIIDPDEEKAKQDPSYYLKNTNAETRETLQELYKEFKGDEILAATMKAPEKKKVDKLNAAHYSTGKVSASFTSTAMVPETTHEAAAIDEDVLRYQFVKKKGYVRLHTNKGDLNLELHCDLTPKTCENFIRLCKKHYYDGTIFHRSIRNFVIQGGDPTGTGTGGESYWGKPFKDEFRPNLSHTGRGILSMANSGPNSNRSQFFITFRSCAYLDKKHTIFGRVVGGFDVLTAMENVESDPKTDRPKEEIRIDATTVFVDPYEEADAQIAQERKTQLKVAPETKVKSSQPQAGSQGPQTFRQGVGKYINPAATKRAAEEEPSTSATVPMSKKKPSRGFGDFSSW
active: volasertib -0.599
inactive: [1] -0.196 | [2] 0.159 | epoxomicin 0.142 | [3] -0.098 | [4] -0.031 | [5] 0.08 | rosiglitazone 0.043 | [6] -0.019 | [7] -0.022

PMPCB (UniProt O75439)
inactive: [1] 0.008 | volasertib 0.138 | [2] 0.038 | epoxomicin 0.022 | [3] -0.017 | [4] -0.125 | [5] 0.032 | rosiglitazone 0.002 | [6] -0.084 | [7] 0.098

POGLUT1 (UniProt Q8NBL1)
UniProt Q8NBL1, sequence (Q8NBL1 whole entry, looked up): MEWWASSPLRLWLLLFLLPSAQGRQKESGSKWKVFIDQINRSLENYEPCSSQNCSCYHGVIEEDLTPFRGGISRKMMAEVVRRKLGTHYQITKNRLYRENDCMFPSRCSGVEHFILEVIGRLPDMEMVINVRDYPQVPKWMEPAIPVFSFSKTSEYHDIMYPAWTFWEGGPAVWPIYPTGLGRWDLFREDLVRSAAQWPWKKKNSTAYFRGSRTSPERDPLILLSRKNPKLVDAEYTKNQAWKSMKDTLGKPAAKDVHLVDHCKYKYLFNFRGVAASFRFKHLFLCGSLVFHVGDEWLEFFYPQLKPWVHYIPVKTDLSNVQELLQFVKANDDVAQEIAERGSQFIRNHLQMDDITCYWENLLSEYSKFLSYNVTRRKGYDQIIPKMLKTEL
inactive: [1] 0.007 | volasertib -0.054 | [2] 0.013 | epoxomicin 0.012 | [3] -0.051 | [4] 0.089 | [5] -0.083 | rosiglitazone -0.019 | [6] 0.039
active: [7] 0.26

PDCD2L (UniProt Q9BRP1)
inactive: [1] -0.201 | [2] 0.017 | epoxomicin 0.07 | [3] -0.107 | [4] -0.171 | [5] 0.038 | rosiglitazone 0.018 | [6] -0.038 | [7] -0.073
active: volasertib -0.435

PRKACA (UniProt P17612)
inactive: [1] -0.028 | volasertib -0.046 | [2] 0.068 | epoxomicin -0.072 | [3] -0.048 | [4] -0.058 | [5] 0 | rosiglitazone 0.033 | [6] -0.003 | [7] 0.085

PMM1 (UniProt Q92871)
inactive: [1] -0.029 | volasertib -0.239 | [2] -0.024 | epoxomicin -0.002 | [3] -0.025 | [4] 0.08 | [5] 0.009 | rosiglitazone 0.047 | [6] -0.061 | [7] -0.018

PCNT (UniProt O95613)
UniProt O95613, sequence (O95613 whole entry, looked up): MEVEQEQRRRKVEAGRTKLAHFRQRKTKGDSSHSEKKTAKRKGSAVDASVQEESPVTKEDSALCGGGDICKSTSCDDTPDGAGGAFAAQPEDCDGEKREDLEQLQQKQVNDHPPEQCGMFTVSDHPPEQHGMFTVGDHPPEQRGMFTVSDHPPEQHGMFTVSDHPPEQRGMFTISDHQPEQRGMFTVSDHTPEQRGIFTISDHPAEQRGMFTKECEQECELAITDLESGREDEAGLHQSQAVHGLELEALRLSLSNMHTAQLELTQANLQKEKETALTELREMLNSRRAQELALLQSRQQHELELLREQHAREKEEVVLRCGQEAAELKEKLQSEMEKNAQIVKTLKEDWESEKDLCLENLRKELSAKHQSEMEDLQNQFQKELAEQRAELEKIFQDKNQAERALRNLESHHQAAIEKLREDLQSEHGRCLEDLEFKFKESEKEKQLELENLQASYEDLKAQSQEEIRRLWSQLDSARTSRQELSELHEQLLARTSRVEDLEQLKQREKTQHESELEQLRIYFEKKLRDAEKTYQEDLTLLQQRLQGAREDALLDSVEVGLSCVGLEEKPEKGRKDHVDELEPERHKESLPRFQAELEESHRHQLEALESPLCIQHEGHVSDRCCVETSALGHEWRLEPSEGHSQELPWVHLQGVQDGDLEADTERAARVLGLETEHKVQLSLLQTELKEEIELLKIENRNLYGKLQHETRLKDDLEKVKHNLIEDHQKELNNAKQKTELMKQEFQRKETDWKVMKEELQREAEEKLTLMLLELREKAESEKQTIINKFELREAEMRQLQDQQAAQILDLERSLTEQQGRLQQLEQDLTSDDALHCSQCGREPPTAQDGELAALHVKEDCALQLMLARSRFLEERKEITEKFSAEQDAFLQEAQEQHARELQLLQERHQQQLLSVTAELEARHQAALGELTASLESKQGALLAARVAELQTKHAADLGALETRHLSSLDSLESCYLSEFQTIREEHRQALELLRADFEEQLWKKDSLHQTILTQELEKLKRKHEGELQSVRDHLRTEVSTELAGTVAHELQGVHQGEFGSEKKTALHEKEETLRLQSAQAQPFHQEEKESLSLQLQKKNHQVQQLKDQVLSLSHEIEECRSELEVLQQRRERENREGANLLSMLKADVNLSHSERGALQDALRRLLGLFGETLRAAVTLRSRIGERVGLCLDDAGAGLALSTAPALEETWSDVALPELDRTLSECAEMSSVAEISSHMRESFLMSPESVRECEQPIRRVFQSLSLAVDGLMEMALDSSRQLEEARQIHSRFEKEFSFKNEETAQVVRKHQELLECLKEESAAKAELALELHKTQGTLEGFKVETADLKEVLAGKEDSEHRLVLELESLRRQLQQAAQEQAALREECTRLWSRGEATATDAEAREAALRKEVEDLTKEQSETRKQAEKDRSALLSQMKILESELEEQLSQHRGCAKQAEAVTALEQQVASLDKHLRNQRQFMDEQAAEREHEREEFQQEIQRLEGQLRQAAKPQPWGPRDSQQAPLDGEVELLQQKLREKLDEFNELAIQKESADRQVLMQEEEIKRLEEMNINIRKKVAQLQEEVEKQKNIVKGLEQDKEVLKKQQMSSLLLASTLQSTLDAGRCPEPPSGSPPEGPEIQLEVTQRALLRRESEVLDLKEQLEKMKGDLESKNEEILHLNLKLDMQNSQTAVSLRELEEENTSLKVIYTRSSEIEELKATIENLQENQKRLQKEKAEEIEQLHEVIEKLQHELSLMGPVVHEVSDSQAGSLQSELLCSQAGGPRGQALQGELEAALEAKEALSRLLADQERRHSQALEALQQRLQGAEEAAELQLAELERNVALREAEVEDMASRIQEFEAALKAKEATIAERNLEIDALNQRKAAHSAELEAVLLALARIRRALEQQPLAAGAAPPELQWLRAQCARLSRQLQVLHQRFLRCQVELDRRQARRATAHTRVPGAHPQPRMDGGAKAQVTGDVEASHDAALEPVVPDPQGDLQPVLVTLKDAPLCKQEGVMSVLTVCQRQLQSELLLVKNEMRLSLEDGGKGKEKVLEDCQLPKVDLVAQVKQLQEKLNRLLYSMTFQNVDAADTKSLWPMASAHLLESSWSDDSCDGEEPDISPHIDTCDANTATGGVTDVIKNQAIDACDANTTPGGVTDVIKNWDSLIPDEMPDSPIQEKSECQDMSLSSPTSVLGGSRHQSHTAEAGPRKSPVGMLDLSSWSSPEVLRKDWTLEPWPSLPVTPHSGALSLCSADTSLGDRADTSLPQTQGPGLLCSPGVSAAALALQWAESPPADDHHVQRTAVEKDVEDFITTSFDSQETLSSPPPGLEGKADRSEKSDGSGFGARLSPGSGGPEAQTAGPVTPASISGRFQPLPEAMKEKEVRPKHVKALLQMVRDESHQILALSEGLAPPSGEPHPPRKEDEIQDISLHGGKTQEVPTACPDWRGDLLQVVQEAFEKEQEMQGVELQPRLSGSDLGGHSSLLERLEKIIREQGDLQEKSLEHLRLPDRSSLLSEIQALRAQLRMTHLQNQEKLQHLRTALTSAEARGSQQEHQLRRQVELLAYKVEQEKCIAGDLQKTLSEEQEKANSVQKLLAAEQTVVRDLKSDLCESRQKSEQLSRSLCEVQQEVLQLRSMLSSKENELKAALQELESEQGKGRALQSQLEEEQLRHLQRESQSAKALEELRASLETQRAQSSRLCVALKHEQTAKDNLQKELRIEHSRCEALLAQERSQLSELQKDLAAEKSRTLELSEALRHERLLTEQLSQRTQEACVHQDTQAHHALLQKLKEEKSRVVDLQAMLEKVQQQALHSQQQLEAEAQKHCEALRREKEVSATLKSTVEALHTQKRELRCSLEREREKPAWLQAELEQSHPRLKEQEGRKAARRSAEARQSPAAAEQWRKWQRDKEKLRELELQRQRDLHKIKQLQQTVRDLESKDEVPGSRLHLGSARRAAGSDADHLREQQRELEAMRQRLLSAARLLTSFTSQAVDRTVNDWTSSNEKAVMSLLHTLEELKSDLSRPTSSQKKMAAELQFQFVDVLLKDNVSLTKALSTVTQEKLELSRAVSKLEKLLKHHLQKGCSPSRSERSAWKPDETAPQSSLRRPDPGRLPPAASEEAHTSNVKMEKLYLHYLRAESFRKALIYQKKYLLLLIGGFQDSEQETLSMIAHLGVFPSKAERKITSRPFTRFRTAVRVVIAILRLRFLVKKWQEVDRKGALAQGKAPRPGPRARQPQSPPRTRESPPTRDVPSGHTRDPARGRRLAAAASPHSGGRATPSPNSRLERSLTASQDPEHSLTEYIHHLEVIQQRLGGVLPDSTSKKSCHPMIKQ
inactive: [1] 0.08 | volasertib 0.131 | [2] -0.147 | epoxomicin -0.177 | [3] -0.105 | [4] -0.002 | [5] -0.101 | rosiglitazone 0.05 | [6] 0.158
active: [7] -0.567

PCK2 (UniProt Q16822)
inactive: [1] 0.012 | volasertib -0.076 | [2] 0.033 | epoxomicin 0.059 | [3] 0.016 | [4] -0.07 | [5] 0 | rosiglitazone 0.011 | [6] -0.094 | [7] 0.027

PEA15 isoform 2 (UniProt Q15121)
inactive: [1] -0.078 | volasertib -0.162 | [2] -0.018 | epoxomicin 0 | [3] 0.083 | [4] 0.022 | [5] 0.004 | rosiglitazone 0.025 | [6] -0.002 | [7] 0.039

PRKAB2 (UniProt O43741)
inactive: [1] 0.085 | volasertib -0.185 | [2] 0.022 | epoxomicin 0.205 | [3] 0.013 | [4] -0.089 | [5] 0.067 | rosiglitazone 0.044 | [6] 0.043 | [7] -0.247

PPP1R35 (UniProt Q8TAP8)
inactive: [1] 0.062 | volasertib 0.101 | [2] -0.062 | epoxomicin 0.062 | [3] 0.009 | [4] 0.007 | [5] -0.004 | rosiglitazone 0.035 | [6] 0.027 | [7] -0.032

PRPF31 (UniProt Q8WWY3)
UniProt Q8WWY3, sequence (Q8WWY3 whole entry, looked up): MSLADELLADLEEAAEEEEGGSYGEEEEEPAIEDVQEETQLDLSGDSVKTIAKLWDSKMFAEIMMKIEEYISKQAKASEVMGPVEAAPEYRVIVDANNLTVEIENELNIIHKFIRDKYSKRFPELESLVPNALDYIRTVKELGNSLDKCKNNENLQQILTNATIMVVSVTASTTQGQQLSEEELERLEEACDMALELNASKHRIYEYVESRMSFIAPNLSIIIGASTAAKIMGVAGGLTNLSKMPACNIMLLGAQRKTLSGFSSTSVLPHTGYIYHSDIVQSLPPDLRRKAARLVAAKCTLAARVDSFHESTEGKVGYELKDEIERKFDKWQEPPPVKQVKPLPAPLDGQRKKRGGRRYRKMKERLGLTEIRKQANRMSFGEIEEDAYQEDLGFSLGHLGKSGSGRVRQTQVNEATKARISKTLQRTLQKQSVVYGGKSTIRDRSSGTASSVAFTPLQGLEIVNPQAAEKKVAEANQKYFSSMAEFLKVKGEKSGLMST
inactive: [1] -0.113 | [2] 0.172 | epoxomicin 0.049 | [3] -0.058 | [4] -0.079 | [5] 0.181 | rosiglitazone 0.104 | [6] -0.041 | [7] -0.348
active: volasertib -0.548
